# From PubChem BioAssay
# Calls of active or inactive are those of the source.
# Assays:
# [1] = optical density shifts of acrAB sulA E. coli – strain DRC41, OD650, 48 h, E. coli filamentation inducer project, primary screen (AID 1152); conditions: higher = more signal, called active from +8 up or from −8 down;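 note: E. coli MC1000 strain DRC41 lacking acrAB efflux pump and sulA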
# [2] = probe aLefty1 binding on compound microarray – biochemical, small-molecule microarray, 635/667 nm fluorescence, primary screen (AID 1153); conditions: higher = more signal;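 note: score merges spot fluorescence with signal-to-noise ratio from the scanned slide images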
# [3] = plasmodial surface anion channel blockers, osmotic lysis – cell-based, P. falciparum Indochina, OD700, 1 h, primary screen (AID 1154); conditions: P. falciparum Indochina infected RBC osmotic lysis, higher = more signal, called active from +8 up or from −8 down
# [4] = plasmodial surface anion channel blockers, osmotic lysis – cell-based, P. falciparum Indochina, OD700, 2 h, primary screen (AID 1155);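 note: lysis reports solute entry through the parasite surface anion channel PSAC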; conditions: P. falciparum Indochina infected erythrocytes, higher = more signal, called active from +8 up or from −8 down
# [5] = changes in parasitized red cell lysis, either direction – P. falciparum Indochina, OD700, 3 h, PSAC antagonist project, primary screen (AID 1156); conditions: P. falciparum-infected erythrocytes, osmotic lysis, higher = more signal, called active from +8 up or from −8 down
# [6] = plasmodial surface anion channel blockers, osmotic lysis – cell-based, P. falciparum Indochina, OD700, 18 h, primary screen (AID 1157); conditions: P. falciparum Indochina infected erythrocytes, osmotic lysis OD700, 18 h; higher = more signal, called active from +8 up or from −8 down
# [7] = S6 kinase pathway phospho-S6 level changes – cell-based, A549, cytoblot, luminescence, serum-stimulated, primary screen (AID 1158); conditions: 5 h, higher = more signal;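 note: serum-stimulated A549 lung adenocarcinoma cells; signal is phosphorylated S6 detected by cytoblot immunostaining with HRP secondary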
# [8] = biological target: NADPH oxidase 2 (Homo sapiens) (UniProt P04839); test: compounds shifting NOX2 Amplex Red fluorescence – cell-based, HEK293-NOX2, PMA-stimulated, NOX inhibitor project, primary screen (AID 1159); conditions: 45 min, higher = more signal, called active from +8 up or from −8 down; note: test concentration not given here
# [9] = biological target: NADPH oxidase 4 (Homo sapiens) (UniProt Q9NPH5); test: compounds shifting NOX4 Amplex Red fluorescence – cell-based, HEK293-NOX4, tetracycline-induced, NOX inhibitor project, primary screen (AID 1160); conditions: HEK293-NOX4, Amplex Red H2O2 fluorescence, 45 min; higher = more signal, called active from +8 up or from −8 down
# [10] = biological target: NADPH oxidase 5 (Homo sapiens) (UniProt Q96PH1); test: compounds shifting NOX5 Amplex Red fluorescence – cell-based, HEK293-NOX5, NOX inhibitor project, primary screen (AID 1161); conditions: HEK293-NOX5, ionomycin, 45 min, higher = more signal
# Sequence of NADPH oxidase 5 (Homo sapiens) (Q96PH1 whole entry, looked up): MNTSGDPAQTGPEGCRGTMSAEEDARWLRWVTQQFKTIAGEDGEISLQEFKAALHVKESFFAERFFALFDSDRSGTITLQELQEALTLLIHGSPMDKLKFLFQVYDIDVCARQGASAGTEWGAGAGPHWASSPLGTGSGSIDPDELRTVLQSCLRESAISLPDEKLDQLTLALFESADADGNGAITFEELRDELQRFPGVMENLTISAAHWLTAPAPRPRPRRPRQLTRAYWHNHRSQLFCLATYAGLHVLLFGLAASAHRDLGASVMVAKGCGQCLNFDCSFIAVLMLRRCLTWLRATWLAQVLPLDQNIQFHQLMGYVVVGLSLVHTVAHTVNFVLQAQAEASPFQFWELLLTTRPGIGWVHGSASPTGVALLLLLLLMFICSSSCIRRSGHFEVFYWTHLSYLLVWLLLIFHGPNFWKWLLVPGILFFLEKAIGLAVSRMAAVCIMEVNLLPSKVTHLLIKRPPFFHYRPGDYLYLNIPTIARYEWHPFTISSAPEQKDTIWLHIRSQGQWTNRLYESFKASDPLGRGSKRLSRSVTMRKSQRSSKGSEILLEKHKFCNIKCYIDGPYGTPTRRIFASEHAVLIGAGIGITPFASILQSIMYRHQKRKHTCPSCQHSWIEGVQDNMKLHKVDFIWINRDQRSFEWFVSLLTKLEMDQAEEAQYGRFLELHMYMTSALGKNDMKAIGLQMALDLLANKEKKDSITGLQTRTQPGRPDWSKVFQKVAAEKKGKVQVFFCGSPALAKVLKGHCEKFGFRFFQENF
# Sequence of NADPH oxidase 4 (Homo sapiens) (Q9NPH5 whole entry, looked up): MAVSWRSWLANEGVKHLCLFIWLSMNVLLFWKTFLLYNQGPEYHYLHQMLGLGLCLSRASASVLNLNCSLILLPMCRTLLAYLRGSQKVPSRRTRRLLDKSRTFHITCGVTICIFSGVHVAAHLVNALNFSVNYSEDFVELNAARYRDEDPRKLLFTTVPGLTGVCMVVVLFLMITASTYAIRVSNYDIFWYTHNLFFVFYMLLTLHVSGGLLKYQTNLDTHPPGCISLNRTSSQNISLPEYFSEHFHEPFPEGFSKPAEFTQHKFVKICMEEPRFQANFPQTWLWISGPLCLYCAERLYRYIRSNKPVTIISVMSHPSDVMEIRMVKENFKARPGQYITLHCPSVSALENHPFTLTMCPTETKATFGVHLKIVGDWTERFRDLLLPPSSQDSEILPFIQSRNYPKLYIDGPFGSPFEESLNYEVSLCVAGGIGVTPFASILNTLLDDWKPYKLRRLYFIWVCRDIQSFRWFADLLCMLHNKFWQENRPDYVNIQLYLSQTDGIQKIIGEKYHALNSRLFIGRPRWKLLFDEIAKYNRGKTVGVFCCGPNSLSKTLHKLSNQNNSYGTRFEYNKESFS
# Sequence of NADPH oxidase 2 (Homo sapiens) (P04839 whole entry, looked up): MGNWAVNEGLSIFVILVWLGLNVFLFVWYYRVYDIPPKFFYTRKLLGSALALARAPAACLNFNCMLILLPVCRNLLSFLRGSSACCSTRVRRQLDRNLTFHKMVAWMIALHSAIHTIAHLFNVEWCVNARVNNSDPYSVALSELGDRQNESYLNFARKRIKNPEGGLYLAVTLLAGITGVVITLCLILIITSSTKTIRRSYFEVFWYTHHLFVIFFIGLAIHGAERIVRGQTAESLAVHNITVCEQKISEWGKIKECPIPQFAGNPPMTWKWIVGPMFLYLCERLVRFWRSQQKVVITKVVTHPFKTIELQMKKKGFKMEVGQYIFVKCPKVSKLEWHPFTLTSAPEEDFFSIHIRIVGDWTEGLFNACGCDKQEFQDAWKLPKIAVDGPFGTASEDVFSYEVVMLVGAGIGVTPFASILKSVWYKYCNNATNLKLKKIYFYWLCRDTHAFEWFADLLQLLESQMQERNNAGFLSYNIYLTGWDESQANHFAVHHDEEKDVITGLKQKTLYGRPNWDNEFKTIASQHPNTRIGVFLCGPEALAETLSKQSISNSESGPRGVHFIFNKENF
SMILES,z-score [1],composite z-score [2],z-score [3],z-score [4],z-score [5],z-score [6],z-score [7],z-score [8],z-score [9],z-score [10]
CCC[C@@H]1C[C@@]1(CCC)[C@@H](NC(=O)c1ccccc1)c1cccc(Cl)c1,-1 (inactive),2.15,0.534 (inactive),0.364 (inactive),0.277 (inactive),0.839 (inactive),-0.841,0.46 (inactive),-0.107 (inactive),0.328
CC(C)C[C@@H]1NC(=O)[C@H](C(C)C)NC(=O)[C@@]23C(=O)N[C@@H](Cc4ccccc4)C2[C@H](C)[C@@]2(C)O[C@H]2C3/C=C/CC/C=C/CNC1=O (stereo not given in full),-0.62 (inactive),0.131,4.9 (inactive),0.538 (inactive),0.841 (inactive),0.771 (inactive),0.116,-0.159 (inactive),0.338 (inactive),-0.477
NC(=O)NCC#Cc1ccc2c(c1)[C@]1(C(=O)N2)[C@H](C(N)=O)[C@H]2C(=O)O[C@H](c3ccccc3)[C@H](c3ccccc3)N2[C@@H]1c1ccc(O)cc1,0.0502 (inactive),1.73,0.271 (inactive),0.436 (inactive),0.471 (inactive),0.124 (inactive),0.226,0.122 (inactive),-0.519 (inactive),-0.479
COc1cc2c(cc1OC)CN(C(=O)[C@H]1[C@@H]3C(=O)O[C@@H](c4ccccc4)[C@@H](c4ccccc4)N3[C@@H](c3ccc(O)cc3)[C@]13C(=O)Nc1ccc(C#CCCO)cc13)CC2,0.675 (inactive),-0.147,1.06 (inactive),0.736 (inactive),1.15 (inactive),0.689 (inactive),0.503,1.38 (inactive),-0.0637 (inactive),1.08
COCCOC(=O)N1C(=O)[C@@]2(c3cc(C#CCC(C(=O)OC)C(=O)OC)ccc31)[C@H](c1ccccc1OCCO)N1[C@H](c3ccccc3)[C@H](c3ccccc3)OC(=O)[C@H]1[C@@H]2C(=O)N1CCN(c2ncccn2)CC1,1.2 (inactive),1.16,2.83 (inactive),1.11 (inactive),1.28 (inactive),0.851 (inactive),-0.139,0.823 (inactive),0.656 (inactive),1.27
COCCOC(=O)N1C(=O)[C@@]2(c3cc(C#CC4(O)CCCCCC4)ccc31)[C@H](c1ccccc1OCCO)N1[C@H](c3ccccc3)[C@H](c3ccccc3)OC(=O)[C@H]1[C@@H]2C(=O)N1CCN(c2ncccn2)CC1,0.888 (inactive),-0.0437,1.67 (inactive),1.31 (inactive),0.824 (inactive),0.712 (inactive),-0.0324,0.342 (inactive),0.386 (inactive),1.03
COCCCNC(=O)[C@@]1(C)c2ccccc2C(=O)N(C(C)C)[C@H]1c1ccc(CO)cc1,-0.794 (inactive),0.163,0.877 (inactive),-0.057 (inactive),0.386 (inactive),0.743 (inactive),-0.504,-0.636 (inactive),0.43 (inactive),-0.249
CC(C)C(=C=CC[C@@H](O)c1ccc(OCCO)cc1)C[C@@H](O)c1ccccn1,-0.197 (inactive),-0.101,6.54 (inactive),0.977 (inactive),0.166 (inactive),0.479 (inactive),-0.652,0.0116 (inactive),0.26 (inactive),-0.124
CC1CC/C=C\[C@H]2OC34C=CCN(C(C)(C)C)C(=O)[C@H]3N(C(C)CO)C(=O)[C@@H]4C2C(=O)O1 (stereo not given in full),-0.265 (inactive),-0.0984,1.42 (inactive),0.576 (inactive),0.545 (inactive),0.355 (inactive),0.021,0.499 (inactive),-0.812 (inactive),1.65
O=C1C2C=CC(C(O)CCc3ccccc3)N(Nc3ccccc3F)C2C(=O)N1c1ccccc1 (stereo not given),-0.383 (inactive),-0.322,1.87 (inactive),1.15 (inactive),0.517 (inactive),0.807 (inactive),-0.638,0.236 (inactive),-0.452 (inactive),-0.449
C=C(COC)/C(=C/C[C@@H](OC(C)=O)c1ccc(OCCO)cc1)c1cnc2ccccc2c1,2.11 (inactive),0.127,20.2 (active),3.53 (inactive),0.844 (inactive),-0.282 (inactive),1.81,-2.04 (inactive),-0.287 (inactive),-1.08
COC(=O)C[C@H]1O[C@]2(C(=O)N(C)c3ccccc32)[C@@H](C)[C@@H]1[Si](C)(C)F,2.91 (inactive),0.0982,-0.0899 (inactive),-0.562 (inactive),-0.338 (inactive),-2.12 (inactive),1.26,-0.771 (inactive),0.555 (inactive),1.45
CCCC=C(CCC)[C@@H](NC(=O)c1cccs1)c1ccc(C(F)(F)F)cc1,-0.938 (inactive),0.504,3.15 (inactive),-0.119 (inactive),1.36 (inactive),-1.39 (inactive),1.42,-4.56 (inactive),-3.52 (inactive),-2.77
C=C[C@H](C)[C@@H](OC(=O)Nc1ccc(OC)cc1)c1ccc(O)c2ccccc12,-0.368 (inactive),0.0903,3.54 (inactive),0.265 (inactive),-0.122 (inactive),0.132 (inactive),-0.751,-5.53 (inactive),-1.89 (inactive),-0.55
CCC[C@@H]1C[C@@]1(CCC)[C@@H](NS(=O)(=O)c1cccc2cccnc12)c1ccc(Cl)cc1,-1.61 (inactive),0.617,0.0126 (inactive),0.765 (inactive),-1.01 (inactive),1.01 (inactive),0.883,-0.357 (inactive),-0.382 (inactive),0.127
CCCCCCc1nc(-c2cc(C)c(OC)c(C)c2)cc2c1[Si](C(C)C)(C(C)C)OC2,0.488 (inactive),0.147,0.827 (inactive),-0.0892 (inactive),0.193 (inactive),-0.351 (inactive),0.296,-5.61 (inactive),-1.72 (inactive),-3.75
COc1ccc(CCNC(=O)[C@@]2(C)c3ccccc3C(=O)N(C(C)C)[C@H]2c2ccc(CO)cc2)cc1,0.312 (inactive),-0.28,1.66 (inactive),0.133 (inactive),0.386 (inactive),-0.0145 (inactive),-0.441,-1.12 (inactive),-0.479 (inactive),-0.224
O=C(NCCN1CCOCC1)C1N=C(c2ccc(OCCCO)cc2)N(c2ccccc2)O1 (stereo not given),0.759 (inactive),0.0709,6.99 (inactive),0.287 (inactive),-0.625 (inactive),0.399 (inactive),-0.441,1.45 (inactive),-0.0142 (inactive),-0.429
COC(=O)[C@@]1(Cc2ccc(OC)cc2)[C@H]2c3cc(C(=O)N(C)C)n(C)c3C[C@H]2CN1C(=O)c1ccccc1,-2.89 (inactive),1.56,1.98 (inactive),0.451 (inactive),1.07 (inactive),1.16 (inactive),0.775,1.12 (inactive),1.77 (inactive),2.16
CC(CO)N1C(=O)[C@@H]2C3C(=O)OCCC/C=C\[C@H]3OC23C=CCN(C(C)(C)C)C(=O)[C@@H]13 (stereo not given in full),0.458 (inactive),-0.0984,0.943 (inactive),0.752 (inactive),2.51 (inactive),0.477 (inactive),-0.0054,0.89 (inactive),-0.437 (inactive),0.886
O=C(NC1CC1)[C@@H]1c2ccccc2C(=O)N(Cc2ccccc2Cl)[C@H]1c1ccc(CO)cc1,4.2 (inactive),0.208,3.45 (inactive),0.652 (inactive),-1.05 (inactive),0.204 (inactive),2.67,-1.1 (inactive),0.54 (inactive),0.33
COc1ccc(CCNC(=O)[C@@]2(Sc3ccc(C)cc3)CC(=O)N(C3Cc4ccccc4C3)[C@@H]2c2ccc(CO)cc2I)cc1,0.657 (inactive),0.627,10.7 (active),1.95 (inactive),0.497 (inactive),0.768 (inactive),-0.123,1.51 (inactive),-1.66 (inactive),1.9
COC(=O)[C@]1(CCC(=O)OC(C)(C)C)N=C(c2ccc(OCCCO)cc2)O[C@@H]1c1ccccc1CN=[N+]=[N-],-1.68 (inactive),0.235,30.3 (active),28.3 (active),-0.615 (inactive),5.71 (inactive),-0.0021,-3.48 (inactive),-1.72 (inactive),-2.41
CC1(C)[C@@H]2CC(C(O)C3C=CC4C(=O)N(Cc5ccccc5)C(=O)C4N3n3cnnc3)=C[C@H]1C2 (stereo not given in full),-0.316 (inactive),0.0451,1.31 (inactive),1.24 (inactive),0.313 (inactive),0.927 (inactive),-0.688,-0.14 (inactive),0.741 (inactive),0.273
CCOC(=O)C[C@H]1[C@H](OC(=O)c2ccc(C(=O)c3ccccc3)cc2)[C@@H](NC(=O)c2ccc3ccccc3c2)c2cc(OCCCO)ccc2N1C(=O)Cc1ccc(OC)cc1,0.739 (inactive),0.138,6.12 (inactive),0.448 (inactive),0.337 (inactive),0.184 (inactive),0.742,-0.992 (inactive),0.557 (inactive),0.161
COC(=O)[C@@]1(Cc2ccc(OC)cc2)[C@H]2c3cc(C(=O)N(C)C)n(Cc4ccccn4)c3C[C@H]2CN1C(=O)c1ccccc1,-1.76 (inactive),0.771,1.63 (inactive),0.463 (inactive),1.01 (inactive),0.863 (inactive),0.704,0.188 (inactive),-1.32 (inactive),-2.73
